Hit rate of the full screen: of about 59,000 compounds, about 6,200 (11%) were called active. Another 9% or so got no clear call; they are omitted. Rule as the data show it: active = max dye-equivalent concentration above about 10 nM; inconclusive = mostly about 1.1 nM to 9.6 nM; inactive = weaker than that. The sample as a whole holds a higher share of actives than the screen did.
experiment: qHTS Assay for Spectroscopic Profiling in 4-MU Spectral Region; settings: compound autofluorescence, 340/450 nm, 4-MU equivalents; active compounds read high
Method in brief: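 Compounds in 100 mM Tris, pH 8.0, incubated 15 min at room temperature, then fluorescence read at 340 nm excitation/450 nm emission. Signal converted to 4-MU dye-equivalent concentration using an on-plate six-point 4-MU standard curve.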

Max dye-equivalent concentration, active:
CC(C)OC(=O)C(C#N)c1nc2ccccc2nc1N1CCN(Cc2ccc3c(c2)OCO3)CC1 (stereo not drawn) 110 nM
Fc1ccc2[nH]c3c(N4CCSCC4)ncnc3c2c1 47 nM
Cc1ccc(Cn2c(C)nc3c(c2=O)c2nc4ccccc4nc2n3Cc2ccco2)cc1 760 nM
Cc1ccc(C(=O)Nc2nnc(-c3cccs3)s2)cc1C 73 nM
Cc1nc2ccccc2cc1O 2300 nM
NC(=O)COc1ccc2c3c(c(=O)oc2c1)CCCCC3 26 nM
O=C(COc1ccc2c3c(c(=O)oc2c1)CCC3)NC1CCCCC1 64 nM

Max dye-equivalent concentration, inactive:
COCCOC(=O)C1=C(C)NC(=O)CC1c1cc2c(cc1Br)OCO2 (stereo not drawn)
Clc1ccccc1-c1cc(NCCN2CCOCC2)ncn1
Cc1ccc(C(=O)N2CCCCCC2)cc1Br
CCOC(=O)c1cc2cc(C)ccc2[nH]1
Cc1nnc(SCC(N)=O)n1CC1CCCO1 (stereo not drawn)
COC(=O)c1ccccc1NC(=O)c1ccccc1NS(C)(=O)=O
C=CCn1c(C)cc(C(=O)CN2C(=O)c3ccccc3C2=O)c1C
CC1Cc2ccccc2N1C(=O)Cn1cnc2ccccc2c1=O (stereo not drawn)
Cc1cccc(CNc2ccnc(-c3cccnc3)n2)c1
COc1cc(OC)c(C(=O)NC2CC(C)(C)NC(C)(C)C2)cc1OC
CC(C)(C)c1cc(CN2CCN(CCC#N)CC2)cc(C(C)(C)C)c1O
Cc1cc2c(=O)n(C)c(SCC(=O)c3cc4ccccc4o3)nc2s1
O=C(OCCN1CCOCC1)C1(c2ccccc2)CCCCC1
N#Cc1ccc(COC(=O)Cn2nnc(-c3ccccc3)n2)cc1
Nc1ccc2c3c(cccc13)C(=O)NC2=O
O=C(N1CCOCC1)N1CCOCC1
CCOc1cccc(-c2nnc3sc(COc4ccc(OC)cc4)nn23)c1
CSc1sc(C)cc1C1C(C#N)=C(N)N(c2cccnc2)C2=C1C(=O)CCC2 (stereo not drawn)
O=C(NCc1ccco1)c1nc(-c2ccccc2)n(-c2ccccc2)n1
CCOC(=O)c1c(C)oc2ccc(OCC(=O)N(CC)CC)cc12
CCN1C(=O)/C(=C\N2CCN(c3ccccc3)CC2)SC1=S
Cn1cc(-c2nc3cncnc3n(-c3ccccc3)c2=O)c2ccccc21
Cc1ccc(S(=O)(=O)NC(=O)NN2C[C@H]3CCC[C@@H]3C2)cc1
Cc1cc(C)nc(NC(=O)C(C)N2C(=O)c3ccccc3C2=O)n1 (stereo not drawn)
CCc1nnc(NC(=O)c2nc3nccc(C)n3n2)s1
Cc1cc(C)c2nc(SCCC#N)nc(C)c2c1

— PubChem BioAssay AID589 (National Center for Advancing Translational Sciences (NCATS), 2007)
